Shown are actives, neighbours in structure and some others; about 4% of the full set was active somewhere.
BoNT A protease = BoNT A light chain protease inhibition; multiplex microsphere protease substrate cleavage, flow cytometry; inhibition, % at 10 µM; 360,000 compounds, 0.17% hits; AID 588499
Anthrax LF prot = blocks Bacillus anthracis lethal factor protease. P15917. multiplex microsphere protease cleavage assay, LF. inhibition, % at 10 µM. 360,000 compounds, 0.12% hits
MazF activator = activators of E. coli MazEF toxin-antitoxin RNase; AID 504720; P0AE70; 350,000 compounds, 0.32% hits; activation, % at 20 µM; FAM/BHQ RNA-DNA oligo cleavage fluorescence, 5 h; in the data active = activation above about 50%
BoNT-F LC inh = inhibitors of Botulinum neurotoxin F light chain protease. inhibition, % at 10 µM. Multiplex microsphere protease cleavage assay, flow cytometry. 360,000 compounds, 0.22% hits. AID 588497; in the data active = inhibition above about 35%, passing the limit was not always enough; inconclusive = no clear call, values can overlap the other calls
Bead autofluor = compound fluorescence in toxin protease inhibitor counterscreen; fluorescence intensity (concentration not given with the values); compound autofluorescence counterscreen, microsphere flow cytometry; hits give high values; 360,000 compounds, 3.1% hits; AID 624483; in the data active = fluorescence intensity above about 16000; inconclusive = no clear call, values can overlap the other calls
DUSP3 inh = blocks human VHR1 dual specificity phosphatase | recombinant VHR phosphatase, pNPP absorbance | inhibition, % at 13.3 µM | 290,000 compounds, 0.52% hits | AID 1654; in the data active = inhibition above about 50%
A number is an active result; 0 = inactive; ? = inconclusive; - = no result given; + = active, no number. Cut-off read from the data, not from the text of the source, unless noted: active = inhibition above about 30%; inconclusive = no clear call, values can overlap the other calls; inactive = below that.

SMILES | BoNT A protease | Anthrax LF prot | MazF activator | BoNT-F LC inh | Bead autofluor | DUSP3 inh
CCCCN(C(=O)c1sc2nc3n(c(=O)c2c1C)CCC3)c1c(N)n(CC(C)C)c(=O)[nH]c1=O | 0 | 0 | 0 | 0 | 0 | -
N#C/C(=C/c1ccco1)c1nc2ccccc2s1 | 0 | 0 | 65 | 0 | 0 | 0
CCSc1nnc(N2C(=O)C(O)=C(C(=O)c3ccco3)C2c2cccc(OC)c2)s1 (stereo not drawn) | 0 | 0 | 65 | 0 | 0 | 0
COC(=O)c1c(NC(=O)CC2SCC(C(=O)OC)NC2=O)sc2c1CCCC2 (stereo not drawn) | 0 | 0 | 0 | 0 | 24791 | 0
COc1ccc(N=c2oc3cc(O)ccc3cc2C(=O)NCC2CCCO2)cc1 (stereo not drawn) | ? | 0 | 0 | 0 | 21984 | 0
Cc1c[n+]([O-])ccc1Oc1ccc([N+](=O)[O-])cc1 | 0 | 0 | 0 | 0 | 0 | -
O=c1[nH]c(CN2CCN(S(=O)(=O)/C=C/c3ccccc3)CC2)nc2ccccc12 | 0 | 0 | 0 | 0 | 0 | 0
COc1ccc(OCC(=O)c2c[nH]c3ccccc23)cc1 | 0 | 0 | 0 | 0 | 0 | 0
CCN(CC)S(=O)(=O)c1cccc(-c2nnc(SCC(=O)NC3CCCCCCC3)n2N)c1 | 0 | 0 | 0 | 0 | 21228 | 0
COc1cnc(-c2ccccn2)nc1Oc1ccccc1Cl | 0 | 0 | 0 | 0 | 0 | 0
Cc1cnc([N+](=O)[O-])n1CCOC(=O)c1cccc(F)c1 | 0 | 0 | 0 | 0 | 0 | 0
CN1CCN(C(=O)c2ccc(-c3nn(C)c(=O)c4ccccc34)cc2)CC1 | 0 | 0 | 0 | 0 | 0 | -
CC1=C(C#N)C(NC(=O)C(C)(C)C)(C(F)(F)F)C(=O)N1 (stereo not drawn) | 0 | 0 | 0 | 0 | 21687 | 0
N#CC(C(=O)NCc1ccccc1)c1nc2ccccc2nc1N1CCCC1 (stereo not drawn) | 0 | 0 | + | 0 | 0 | 0
O=C(c1c(F)cccc1F)N1CCCC(c2nc(-c3cccs3)no2)C1 (stereo not drawn) | 0 | 0 | 0 | 0 | 0 | 0
CN1CCN(C2OC(=O)c3ccccc32)CC1 (stereo not drawn) | 0 | 0 | 0 | 0 | 17143 | 0
CCOC(=O)c1cnn(CCOC(=O)c2cccs2)c1NC(=O)c1cccs1 | 0 | 0 | 0 | 0 | 22411 | 0
O=S(=O)(Nc1ccc2c(c1)nc1n2CCN(Cc2ccccc2)C1)c1ccc(F)cc1 | 0 | 0 | 0 | 0 | 24166 | 0
O=[N+]([O-])c1cccc(C2CC(c3ccccc3)=NN2c2ccccc2)c1 (stereo not drawn) | 0 | 0 | 0 | 0 | 0 | 0
CC(=O)Nc1sc2c(c1CN1CCCC1)CCCC2 | 0 | 0 | 0 | 0 | 0 | 0
Cn1c(-c2cccc(OCc3ccccc3)c2)nc2c1c(=O)[nH]c(=O)n2Cc1ccccc1 | 0 | 0 | 61.8 | 0 | 0 | 0
O=C(NCCc1nc(-c2ccccc2)no1)c1ccco1 | 0 | 0 | 0 | 0 | 0 | -
CCC1CN1P(=O)(N1CCCC1)N1CC1CC (stereo not drawn) | 0 | 0 | 0 | 0 | 0 | -
CS(=O)(=O)Nc1ccc(N2CCCCC2)c(Cl)c1 | 0 | 0 | 0 | 0 | 23555 | 0
CCC(NC(=O)OC(C)(C)C)C(=O)Oc1ccc2c3c(c(=O)oc2c1)CCC3 (stereo not drawn) | 0 | 0 | 0 | 0 | 17288 | 0
SMILES | BoNT A protease | Anthrax LF prot | MazF activator | BoNT-F LC inh | Bead autofluor | DUSP3 inh
COc1c(OC(C)=O)ccc(/C=C/c2ccc3cccc(OC)c3n2)c1[N+](=O)[O-] | 0 | 0 | 0 | 0 | 0 | 0
CC(C)CN1C(=O)NC(NC(=O)c2cccs2)(C(F)(F)F)C1=O (stereo not drawn) | ? | 0 | 0 | 0 | 21985 | 0
CCOC(=O)c1cccc(NC(=O)CCS(=O)(=O)c2cccc3nsnc23)c1 | 0 | 0 | 0 | 0 | 0 | 0
COC(=O)c1sc(=S)n(-c2cc(F)ccc2F)c1N | 0 | 0 | 0 | 0 | 19767 | 0
COc1ccc(S(=O)(=O)N2CCC(C(=O)NCCc3ccc4c(c3)OCO4)CC2)cc1 | 0 | 0 | 0 | 0 | 0 | 0
O=C1c2cccc(OCC(=O)N3CCCc4ccccc43)c2CCN1Cc1ccc(F)cc1 | 0 | 0 | 0 | 0 | 0 | 0
C=CCSc1nc(=O)n2cccc(C)c2n1 | 0 | 0 | 0 | 0 | 21125 | 0
CC(=NCC1CCCO1)c1c(O)n(C2CCCCC2)c(=O)[nH]c1=O (stereo not drawn) | 0 | 0 | 0 | 0 | 0 | 0
COC(=O)c1c(NC(C)=O)sc2c1CCCC2 | 0 | 0 | 0 | 0 | 0 | 0
Cc1cc2oc(C(=O)N(Cc3ccccc3)C3CCS(=O)(=O)C3)c(C)c2cc1C (stereo not drawn) | - | - | 0 | - | - | 0
Cc1ocnc1C(=O)Nc1ccc(Cl)cc1 | 0 | 0 | 0 | 0 | 20071 | 0
CCC(C)NC(=O)Nc1ccccc1C (stereo not drawn) | - | - | 0 | - | - | 52
Cc1ccc(S(=O)(=O)NCCn2c(C)cc3ccccc32)cc1 | - | - | - | - | - | 0
CC(=O)N1CCN=C1SCc1ccc(Br)cc1 | 0 | 0 | 0 | 0 | 0 | 53.3
COc1cccc(NCc2cc(=O)oc3cc(C)c(O)cc23)c1 | 0 | 0 | 0 | 0 | 0 | 52.0
O=C(NCc1cccs1)C(=O)c1c[nH]c2ccccc12 | 0 | 0 | 0 | 0 | 0 | 0
O=C(Nn1c(-c2ccccc2)nc2ccccc2c1=O)C1CCC1 | 0 | 0 | 0 | 0 | 21456 | 0
O=S(=O)(Cc1ccccc1)N1CCN(C/C=C/c2ccccc2)CC1 | 0 | 0 | 0 | 0 | 25473 | 0
COc1ccc(CN2CCNC(=O)C2CC(=O)NC2CCCCCCC2)cc1OC (stereo not drawn) | 0 | 0 | 0 | 0 | 0 | 0
COc1c(N2CCN(C(=S)NCc3ccccc3)C(C)C2)c(F)cc2c(=O)c(C(=O)O)cn(C3CC3)c12 (stereo not drawn) | 0 | 0 | 0 | 0 | 0 | 0
Cc1ccc(S(=O)(=O)Nc2ccc3c(c2)nc2n3CCN(Cc3ccccc3)C2)cc1 | 0 | 0 | 0 | 0 | 18646 | 0
Cc1ccc(NC2=NC(c3ccc(F)cc3)n3c(nc(C)cc3=O)N2)c(C)c1 (stereo not drawn) | 0 | 0 | 0 | ? | 0 | 0
COc1ccccc1C(=O)NCC(=O)OCC(=O)Nc1cccc(S(=O)(=O)N(C)C)c1 | 0 | 0 | 0 | 0 | 0 | 0
O=C(CN1C(=O)C2C3C=CC(C3)C2C1=O)Nc1ccc(C(=O)O)cc1 (stereo not drawn) | 0 | 0 | 0 | 0 | 0 | 0
Cc1nc(SCC(=O)Nc2c(C)n(C)n(-c3ccccc3)c2=O)[nH]c(=O)c1Cc1ccccc1 | 0 | 0 | 0 | 0 | 0 | 0
SMILES | BoNT A protease | Anthrax LF prot | MazF activator | BoNT-F LC inh | Bead autofluor | DUSP3 inh
COCC(=O)Nc1nc2n(n1)C(c1ccc(OC)cc1)CC(c1ccc(OC)cc1)N2 (stereo not drawn) | ? | 0 | 0 | 0 | 21259 | 0
CCCC(=O)c1c(O)[nH]c(=O)[nH]c1=O | 0 | 0 | 0 | 0 | 22341 | 0
Cc1cc(OC2CCCCC2)nc(-c2ccccc2O)n1 | ? | 0 | 0 | 0 | 22117 | 0
COCCCNC(=O)C(C#N)c1nc2ccccc2nc1N1CCCC1 (stereo not drawn) | 0 | ? | 739.4 | 0 | ? | -
Cc1cc(C)c(C)c(OCCCCn2cnc3ccccc3c2=O)c1 | 0 | 0 | 0 | 0 | 23324 | 0
COc1ccc2[nH]c3c(=O)n(CCCCC(=O)NCCN4CCCC4)c(=S)[nH]c3c2c1 | 0 | 0 | 0 | 0 | 17189 | 0
CC(C)n1nnnc1C1c2ccccc2C(=O)N1Cc1cccc(F)c1 (stereo not drawn) | 0 | 0 | - | 0 | 0 | -

Screening results: PubChem BioAssay, several laboratories
